Potency and affinity values are given separately. The source made the active and inactive calls. A call without a number means that no potency is given here. The rule behind the calls is not given here.
Test: HEK293 cell cytotoxicity, dose response, cytotoxicity control, dry powder samples (AID 720567)
Conditions: plate reader; series mostly up to 15 µM

| Structure (SMILES) | outcome |
| --- | --- |
| c1ccc(CSc2nnc(-c3ccccc3)o2)cc1 | inactive |
| COc1ccc(CSc2nnc(-c3ccccc3)o2)cc1 | inactive |
| CC(=O)N[C@H]1[C@@H](O[C@@H]2OC(C[C@@H](O)C3O[C@@H](n4ccc(=O)[nH]c4=O)[C@H](O)[C@@H]3O)[C@H](O)[C@H](O)[C@H]2NC(=O)/C=C/CCCCCCCCCCC(C)C)O[C@H](CO)[C@@H](O)[C@@H]1O (stereo partly drawn) | inactive |
